Test results from the supplement of paper PMC11732987, “Enantioselective OTUD7B fragment discovery through chemoproteomics screening and high-throughput optimisation” (Communications Chemistry, 2025).

What was measured:
Assay in all cases: log2 ratio of Biotin-Ahx-Ub-VS probe labelling (fragment/DMSO); higher = less target engagement (more negative = stronger competition), active = hit call of the paper (q ≤ 0.05, log2 ratio ≤ -1)
Conditions in all cases: compound concentration: 200 uM; treatment time: 3 h
ALG13 = biological target: T1, ALG13 (UniProt Q9NP73)
T1 sequence (whole entry): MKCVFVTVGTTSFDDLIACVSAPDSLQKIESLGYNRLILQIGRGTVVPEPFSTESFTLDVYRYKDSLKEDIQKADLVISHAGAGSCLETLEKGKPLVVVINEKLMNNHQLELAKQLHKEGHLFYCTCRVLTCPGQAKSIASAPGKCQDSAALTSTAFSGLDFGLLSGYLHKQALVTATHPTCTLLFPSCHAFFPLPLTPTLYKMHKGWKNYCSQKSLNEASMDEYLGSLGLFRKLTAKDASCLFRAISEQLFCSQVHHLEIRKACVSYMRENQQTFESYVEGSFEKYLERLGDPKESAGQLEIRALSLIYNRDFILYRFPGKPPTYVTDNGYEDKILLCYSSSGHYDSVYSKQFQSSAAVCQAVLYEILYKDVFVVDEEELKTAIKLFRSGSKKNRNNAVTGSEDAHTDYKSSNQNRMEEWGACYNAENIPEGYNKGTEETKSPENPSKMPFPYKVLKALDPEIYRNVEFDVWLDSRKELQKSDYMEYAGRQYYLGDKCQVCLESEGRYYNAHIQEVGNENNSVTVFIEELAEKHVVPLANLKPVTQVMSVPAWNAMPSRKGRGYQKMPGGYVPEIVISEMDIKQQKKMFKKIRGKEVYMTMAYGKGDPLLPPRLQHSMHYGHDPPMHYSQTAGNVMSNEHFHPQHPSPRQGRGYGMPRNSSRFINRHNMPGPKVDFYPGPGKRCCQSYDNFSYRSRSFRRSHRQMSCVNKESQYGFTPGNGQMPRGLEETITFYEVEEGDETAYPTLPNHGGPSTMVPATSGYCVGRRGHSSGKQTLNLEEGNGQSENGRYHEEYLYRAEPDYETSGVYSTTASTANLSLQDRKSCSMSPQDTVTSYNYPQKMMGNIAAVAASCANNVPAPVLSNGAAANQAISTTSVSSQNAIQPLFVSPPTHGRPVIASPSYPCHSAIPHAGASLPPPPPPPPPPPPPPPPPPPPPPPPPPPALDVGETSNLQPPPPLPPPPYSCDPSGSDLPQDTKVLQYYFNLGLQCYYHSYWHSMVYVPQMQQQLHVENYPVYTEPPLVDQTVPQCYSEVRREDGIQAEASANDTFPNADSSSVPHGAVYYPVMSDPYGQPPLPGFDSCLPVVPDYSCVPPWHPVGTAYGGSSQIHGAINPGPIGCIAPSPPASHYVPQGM
In short: (§1)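 Lysate from HEK293T cells, 495 µg per sample in Tris/CHAPS/IGEPAL buffer with protease inhibitors, was treated for 3 h in triplicate with fragment at 200 µM or vehicle. Biotin-Ahx-Ub-VS was next added at 0.5 µM final for 1 h. The labelled DUBs were enriched with NeutrAvidin, digested with LysC and trypsin, and run by diaPASEF LC-MS/MS, with values given as average log2 fragment/vehicle ratios by unpaired t-test on global-median-normalised Spectronaut quantities of proteins with ≥2 unique peptides.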

ATXN3 = ATXN3 (UniProt P54252)
Chain of ATXN3 (P54252 whole entry): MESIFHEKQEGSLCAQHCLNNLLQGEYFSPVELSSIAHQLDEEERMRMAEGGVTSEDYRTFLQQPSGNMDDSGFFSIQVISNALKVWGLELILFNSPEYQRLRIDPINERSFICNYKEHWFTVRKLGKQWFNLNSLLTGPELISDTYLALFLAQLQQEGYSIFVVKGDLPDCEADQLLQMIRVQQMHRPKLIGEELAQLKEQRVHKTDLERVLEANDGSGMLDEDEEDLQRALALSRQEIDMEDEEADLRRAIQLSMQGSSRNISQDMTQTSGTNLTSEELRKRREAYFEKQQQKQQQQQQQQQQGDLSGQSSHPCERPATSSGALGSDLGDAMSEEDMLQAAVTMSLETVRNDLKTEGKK
In short: as §1

BAP1 = biological target: T2, BAP1 (UniProt Q92560)
T2 sequence (whole entry): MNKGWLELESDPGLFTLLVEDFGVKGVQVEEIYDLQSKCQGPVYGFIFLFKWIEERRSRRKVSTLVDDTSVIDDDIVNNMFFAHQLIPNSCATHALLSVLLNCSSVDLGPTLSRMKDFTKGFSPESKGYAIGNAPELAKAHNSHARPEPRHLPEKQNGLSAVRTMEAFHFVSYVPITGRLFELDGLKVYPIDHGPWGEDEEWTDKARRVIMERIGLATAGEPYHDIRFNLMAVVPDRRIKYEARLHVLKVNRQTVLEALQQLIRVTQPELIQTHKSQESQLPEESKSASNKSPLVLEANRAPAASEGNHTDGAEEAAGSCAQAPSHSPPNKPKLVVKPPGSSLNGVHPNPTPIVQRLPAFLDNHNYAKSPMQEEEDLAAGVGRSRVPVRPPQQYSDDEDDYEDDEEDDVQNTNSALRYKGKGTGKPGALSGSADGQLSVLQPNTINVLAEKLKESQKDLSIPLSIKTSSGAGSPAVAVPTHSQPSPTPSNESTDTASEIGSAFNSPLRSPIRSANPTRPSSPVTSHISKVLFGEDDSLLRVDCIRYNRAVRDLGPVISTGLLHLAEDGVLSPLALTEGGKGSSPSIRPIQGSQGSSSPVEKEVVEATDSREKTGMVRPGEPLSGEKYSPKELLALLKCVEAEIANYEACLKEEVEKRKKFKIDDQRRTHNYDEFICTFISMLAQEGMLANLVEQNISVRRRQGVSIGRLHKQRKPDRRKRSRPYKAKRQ
In short: as §1

EIF3F = EIF3F (UniProt O00303)
Chain of EIF3F (O00303 whole entry): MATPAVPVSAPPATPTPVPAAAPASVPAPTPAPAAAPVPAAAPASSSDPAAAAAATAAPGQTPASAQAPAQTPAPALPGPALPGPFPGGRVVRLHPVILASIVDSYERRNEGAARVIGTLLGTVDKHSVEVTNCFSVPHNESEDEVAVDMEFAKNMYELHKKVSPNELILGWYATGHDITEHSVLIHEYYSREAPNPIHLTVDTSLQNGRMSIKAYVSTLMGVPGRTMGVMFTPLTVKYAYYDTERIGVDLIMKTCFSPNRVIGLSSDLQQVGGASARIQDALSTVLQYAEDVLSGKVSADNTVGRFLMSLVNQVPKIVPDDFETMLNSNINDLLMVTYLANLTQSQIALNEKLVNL
In short: as §1

EIF3H = EIF3H (UniProt O15372)
Chain of EIF3H (O15372 whole entry): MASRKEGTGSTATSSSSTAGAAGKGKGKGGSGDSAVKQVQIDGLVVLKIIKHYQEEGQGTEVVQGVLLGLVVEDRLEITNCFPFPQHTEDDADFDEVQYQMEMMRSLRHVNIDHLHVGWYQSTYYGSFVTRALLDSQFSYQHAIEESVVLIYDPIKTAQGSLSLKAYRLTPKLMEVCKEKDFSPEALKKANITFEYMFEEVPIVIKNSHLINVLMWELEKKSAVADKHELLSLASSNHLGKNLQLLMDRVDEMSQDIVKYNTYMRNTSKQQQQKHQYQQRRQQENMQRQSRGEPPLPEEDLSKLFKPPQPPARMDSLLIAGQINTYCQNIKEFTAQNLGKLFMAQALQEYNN
In short: as §1

FAM105A = biological target: T3, FAM105A (UniProt Q9NUU6)
T3 sequence (whole entry): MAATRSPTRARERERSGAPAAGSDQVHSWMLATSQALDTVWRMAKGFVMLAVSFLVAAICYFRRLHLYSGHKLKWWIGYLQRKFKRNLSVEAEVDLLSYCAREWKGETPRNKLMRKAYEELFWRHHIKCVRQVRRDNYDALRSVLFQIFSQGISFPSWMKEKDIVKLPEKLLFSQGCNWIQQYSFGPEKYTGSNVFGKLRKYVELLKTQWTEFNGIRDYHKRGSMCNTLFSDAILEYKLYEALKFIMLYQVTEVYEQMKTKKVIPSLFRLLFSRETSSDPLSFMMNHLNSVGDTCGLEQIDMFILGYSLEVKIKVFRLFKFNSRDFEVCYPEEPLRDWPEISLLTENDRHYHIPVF
In short: as §1

OTUB1 = OTUB1 (UniProt Q96FW1)
Chain of OTUB1 (Q96FW1 whole entry): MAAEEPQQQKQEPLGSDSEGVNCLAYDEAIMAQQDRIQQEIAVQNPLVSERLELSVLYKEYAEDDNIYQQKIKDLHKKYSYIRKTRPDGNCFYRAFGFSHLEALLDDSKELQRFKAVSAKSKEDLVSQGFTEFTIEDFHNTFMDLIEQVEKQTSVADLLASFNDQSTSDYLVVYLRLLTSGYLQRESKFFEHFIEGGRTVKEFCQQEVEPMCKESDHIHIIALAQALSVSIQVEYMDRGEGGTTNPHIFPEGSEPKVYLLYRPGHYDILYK
In short: as §1

OTUD4 = biological target: T4, OTUD4 (UniProt Q01804)
T4 sequence (whole entry): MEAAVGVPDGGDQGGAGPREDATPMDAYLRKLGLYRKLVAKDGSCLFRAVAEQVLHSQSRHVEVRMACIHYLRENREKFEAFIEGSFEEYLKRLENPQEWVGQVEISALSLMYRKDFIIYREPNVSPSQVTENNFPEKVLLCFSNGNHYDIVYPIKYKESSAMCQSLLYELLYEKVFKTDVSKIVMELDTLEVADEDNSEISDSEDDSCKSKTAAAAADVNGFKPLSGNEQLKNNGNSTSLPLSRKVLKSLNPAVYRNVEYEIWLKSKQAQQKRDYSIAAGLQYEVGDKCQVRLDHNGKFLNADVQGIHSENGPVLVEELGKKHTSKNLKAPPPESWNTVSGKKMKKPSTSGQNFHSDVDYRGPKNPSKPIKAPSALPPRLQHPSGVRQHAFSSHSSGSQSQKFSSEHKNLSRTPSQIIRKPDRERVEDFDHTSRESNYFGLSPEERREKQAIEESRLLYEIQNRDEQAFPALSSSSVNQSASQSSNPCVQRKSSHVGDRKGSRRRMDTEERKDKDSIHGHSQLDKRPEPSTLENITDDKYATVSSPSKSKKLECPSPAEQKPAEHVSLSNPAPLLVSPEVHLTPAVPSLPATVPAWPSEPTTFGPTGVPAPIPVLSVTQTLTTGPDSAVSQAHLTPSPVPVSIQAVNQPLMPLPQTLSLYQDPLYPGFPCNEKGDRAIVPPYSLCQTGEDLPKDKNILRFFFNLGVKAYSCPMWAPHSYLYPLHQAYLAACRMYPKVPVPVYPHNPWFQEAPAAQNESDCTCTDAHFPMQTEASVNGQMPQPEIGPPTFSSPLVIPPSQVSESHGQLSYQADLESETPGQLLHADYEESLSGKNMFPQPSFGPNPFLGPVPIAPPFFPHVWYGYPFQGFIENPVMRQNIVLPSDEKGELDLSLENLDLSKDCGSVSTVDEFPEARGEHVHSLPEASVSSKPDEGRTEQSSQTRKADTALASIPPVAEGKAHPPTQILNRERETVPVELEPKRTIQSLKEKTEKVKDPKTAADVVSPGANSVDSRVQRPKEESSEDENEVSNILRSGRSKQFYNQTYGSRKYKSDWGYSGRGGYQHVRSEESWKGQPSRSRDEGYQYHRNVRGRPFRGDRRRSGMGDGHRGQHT
In short: as §1

OTUD5 = biological target: T5, OTUD5 (UniProt Q96G74)
T5 sequence (whole entry): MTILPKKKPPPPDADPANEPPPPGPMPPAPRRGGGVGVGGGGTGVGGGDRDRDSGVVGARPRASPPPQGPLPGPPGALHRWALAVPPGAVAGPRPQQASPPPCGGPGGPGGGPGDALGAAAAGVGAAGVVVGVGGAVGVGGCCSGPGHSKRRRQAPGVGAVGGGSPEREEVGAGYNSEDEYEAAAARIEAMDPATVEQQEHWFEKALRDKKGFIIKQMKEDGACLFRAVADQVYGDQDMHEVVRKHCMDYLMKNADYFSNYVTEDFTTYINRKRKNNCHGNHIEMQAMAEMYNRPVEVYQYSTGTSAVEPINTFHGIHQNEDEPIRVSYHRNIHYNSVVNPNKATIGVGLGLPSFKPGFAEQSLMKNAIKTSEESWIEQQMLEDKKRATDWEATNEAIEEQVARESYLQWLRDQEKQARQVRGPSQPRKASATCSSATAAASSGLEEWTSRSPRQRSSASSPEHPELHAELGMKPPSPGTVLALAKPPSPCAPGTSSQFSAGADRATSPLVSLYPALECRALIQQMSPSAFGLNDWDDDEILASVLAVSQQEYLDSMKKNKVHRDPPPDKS
In short: as §1

Measured: log2 ratio of Biotin-Ahx-Ub-VS probe labelling

Cl.O=C(CCl)N1CCC(Cc2nccs2)C1 (centres undefined)
inactive: ALG13 0.0161 | ATXN3 -0.494 | BAP1 -0.428 | EIF3F -0.176 | EIF3H 0.0343 | FAM105A -0.0526 | OTUB1 -0.388 | OTUD4 -0.386 | OTUD5 -0.302
